# High-throughput results (PubChem BioAssay)
# HCMV inh: blocks human cytomegalovirus replication; actives 4.5% (n = 410,000); activity change, negative = inhibition, % at 57.5 µM; AID 1259415; HFF cells, HCMV-luciferase reporter, 72 h; hits give low values; in the data active = activity change below about -60%; inconclusive = no clear call, values can overlap the other calls; inactive = above about -39%
#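 HFF cells seeded 16 h at 37C, treated with compounds, infected with luciferase-reporter HCMV at MOI 1 PFU/cell; luciferase read at 72 h post infection, normalized to buffer-only and Salinomycin controls.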
# VACV mCherry inh: vaccinia inhibition (mCherry reporter) | Vaccinia virus mCherry reporter infection, fluorescence | Potency, µM (series often up to 36.5 µM), inactives show at the highest dose activity change, negative = inhibition, hits mostly inhibitors | actives 0.63% (n = 310,000); calls by dose curve; tested in A549 cells; note: potency is the fitted concentration of half-maximal effect; nearly all actives have a fitted effect of over 35% in size
# Marburg entry inh: blocks Marburg virus binding to or entry into cells; Potency, µM (highest dose often 37.8 µM), inactives show at the top dose activity change, negative = inhibition, hits mostly inhibitors; AID 540276; Marburg virus pseudotyped entry inhibition, cell reporter; actives 1.8% (n = 300,000); calls by dose curve; tested in HEK293 cells; note: potency is the fitted concentration of half-maximal effect
# VACV Venus inh: vaccinia inhibition (Venus reporter) | Vaccinia virus Venus reporter expression, fluorescence | Potency, µM (doses to about 36.5 µM), inactives show top-dose activity change, negative = inhibition, hits mostly inhibitors | actives 0.46% (n = 330,000) | AID 720580; calls by dose curve; tested in A549 cells; note: potency is the fitted concentration of half-maximal effect; nearly all actives have a fitted effect of over 30% in size
# FMDV inh: blocks foot and mouth disease virus. AID 1159524. FMDV antiviral cell-based qHTS. actives 1.2% (n = 410,000). Potency, µM (doses to about 57.9 µM), inactives show at the highest dose activity change, negative = inhibition, usual class: inhibitors; calls by dose curve; tested in HEK293T cells; note: read-out not given here; potency is the fitted concentration of half-maximal effect; nearly all actives have a fitted effect of over 45% in size
# Lassa entry inh: inhibitors of Lassa virus binding or cell entry. Lassa virus pseudotype entry inhibition, cell reporter. Potency, µM (highest dose often 37.9 µM), for inactives: top-dose activity change, negative = inhibition, usual class: inhibitors. actives 1.2% (n = 300,000). AID 540256; calls by dose curve; tested in HEK293 cells; note: potency is the fitted concentration of half-maximal effect; nearly all actives have a fitted effect of over 50% in size
# * marks the source's active call; other numbers are inactive results; i = inactive; u = inconclusive; x = not tested or not shown; [ ] = remark or other dose. This is a sample that favours compounds with a hit; in the whole collection about 6.5% have one here. % is set by controls: 0 for no effect and ±100 for the full control effect.
SMILES,HCMV inh,VACV mCherry inh,Marburg entry inh,VACV Venus inh,FMDV inh,Lassa entry inh
CCOC(=O)c1cnc(Nc2nc3ccccc3o2)nc1C,-33,x,4.1µM*,x,u,1.3µM*
CSCCC(NS(=O)(=O)c1ccc(Br)cc1)C(=O)OCC(=O)NC1CC1 (stereo not given),-65*,i,3%[46.1 µM],-15%,8%,11%
O=S(=O)(c1ccc2c(c1)OCO2)N1CCN(c2nc(-c3cccs3)nc3ccccc23)CC1,x,i,x,-19%,x,x
COc1ccc(NC(=O)CC2CCCC2)cc1S(=O)(=O)N1CCCCC1,-40,-6%,-1%,-25%,-21%,10µM*
C[C@]12CC[C@H](O)C[C@@H]1CC[C@@H]1[C@@H]2CC[C@]2(C)C(=O)CC[C@@H]12,20,i,x,-12%,-29%,x
O=C1N=c2ccccc2=NC1C(=O)c1ccccc1 (stereo not given),x,x,6%,x,x,x
CCCSc1nc(-c2ccc(OC)cc2)cc(-c2ccccc2OC)c1C#N,30,-10%,x,10%,-12%,-13%[46.1 µM]
O=C(COc1ccc2c(c1)CCC2)Nc1ccccn1,51,-18%,u,-3%,-87%,11µM*
Cc1ccc(CNc2c(C)c(C)nc3nncn23)cc1,-25,u,u,-28%,u,27%[46.1 µM]
O=C(NCc1ccccc1)Nc1cccn(Cc2ccccc2)c1=O,u,-17%,0%,-14%,0%,u
CCOc1ccccc1OCCCC(=O)Nc1sccc1C(N)=O,-61*,-29%,u,-24%,-5%,1%
FC(F)(F)c1cccc(N2CCN(C(=S)NCC3CCCO3)CC2)c1 (stereo not given),-65*,-26%,u,-23%,u,u
COc1cc(/C=N\NC(=O)CNC(=O)C2COc3ccccc3O2)ccc1O (stereo not given),28,-18%,1%,-17%,-22%,8%
CC1CCCCN1C(=O)Cc1ccc(Cl)cc1 (stereo not given),40,-12%,19%[46.1 µM],-7%,0%,19%
COc1ccc(-c2c(C)nn3c(N4CCC(C(=O)NCCN(C)C)CC4)cc(C)nc23)cc1OC,34,x,21µM*,x,20%,1%
CCCCN(C(=O)c1[nH]c(C)c(C(C)=O)c1C)c1c(N)n(CCCC)c(=O)[nH]c1=O,25,i,21%,-17%,-12%,17%[46.1 µM]
O=C1CSc2cc(Cl)ccc2N1,-12,-9%,0%[46.1 µM],-6%,-5%,0%[46.1 µM]
O=Cc1cc([N+](=O)[O-])ccc1N1CCN(Cc2ccc3c(c2)OCO3)CC1,-102*,-6%,3%[46.1 µM],-13%,-26%,7%[46.1 µM]
Cc1nn2c(NCCN3CCOCC3)c3c(nc2c1-c1ccccc1)CCCC3,u,i,u,9%,-12%,-19%[46.1 µM]
Cc1cc(C(=O)NNC(=O)/C=C/c2ccc(F)cc2)c(C)o1,-16,i,-15%[46.1 µM],-13%,-8%,-4%[46.1 µM]
Cc1onc(-c2ccccc2Cl)c1C(=O)Oc1cc(N)n(S(=O)(=O)c2ccc(F)cc2)n1,31,u,u,-26%,32µM*,-20%
CCCCN(C)c1c(C)nc2ccc(C(=O)N(C)CCN(C)C)cn12,-18,i,x,-9%,-10%,x
O=C(NCCCN1CCCC1)c1ccc(CSCc2cccc(Cl)c2)o1,8,x,u,x,-13%,-4%
O=C(CN1CCN(S(=O)(=O)c2ccc3c(c2)OCCCO3)CC1)N1CCc2ccccc21,17,-8%,x,-15%,-22%,x
COc1cccc(-c2cnc3c(NC=O)cc(-c4ccc(OC)cc4OC)cn23)c1,-92*,u,x,u,u,x
CCc1ccccc1NC(=O)/C(=C/c1ccco1)c1ccccc1,-24,x,u,-26%,u,16µM*
CC(C)[C@H](NC(=O)OCc1ccccc1)C(=O)OCC(=O)NCCc1ccccc1,19,-4%,-1%[46.1 µM],-22%,-4%,u
